Test results published in PubChem BioAssay.
Unmarked numbers belong to inactive results. Calls of active or inactive are those of the source.

molecular target: Luciferin 4-monooxygenase (Photinus pyralis) (UniProt P08659); test: firefly luciferase enzyme inhibitors, primary screen, biochemical, luminescence, purified enzyme, 2006 set (AID 1141); settings: SteadyGlo luminescence, 30 min, higher = more signal, called active from +8 up or from −8 down;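 note: cell-free assay with purified firefly luciferase at 100 ng per well in PBS; test concentration not given here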
Sequence (P08659 whole entry, looked up): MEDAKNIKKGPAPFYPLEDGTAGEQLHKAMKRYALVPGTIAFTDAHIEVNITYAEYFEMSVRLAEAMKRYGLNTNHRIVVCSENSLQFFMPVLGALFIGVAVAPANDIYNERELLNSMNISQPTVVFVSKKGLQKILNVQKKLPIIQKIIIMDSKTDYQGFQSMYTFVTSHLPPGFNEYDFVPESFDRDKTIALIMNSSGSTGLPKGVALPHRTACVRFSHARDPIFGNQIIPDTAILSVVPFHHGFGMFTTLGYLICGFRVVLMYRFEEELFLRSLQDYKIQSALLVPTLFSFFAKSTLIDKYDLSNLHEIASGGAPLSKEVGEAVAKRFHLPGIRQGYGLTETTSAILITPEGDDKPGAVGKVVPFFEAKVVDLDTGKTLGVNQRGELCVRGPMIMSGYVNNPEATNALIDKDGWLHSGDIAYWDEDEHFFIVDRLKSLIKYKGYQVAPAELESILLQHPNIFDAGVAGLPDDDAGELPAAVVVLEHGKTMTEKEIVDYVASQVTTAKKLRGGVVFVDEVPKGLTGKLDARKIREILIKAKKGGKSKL

SMILES | z-score
[N-]=[N+]=Nc1ccccc1C[C@@]1(C(=O)O)N=C(c2ccc(OCCCO)cc2)O[C@@H]1c1ccccc1N=[N+]=[N-] | -5.43
CCCCC(=O)N(CCN1CCOCC1)[C@@H]1CC(C(=O)NCCO)=C[C@H](Oc2c(I)cc(CO)cc2OC)[C@H]1O | -0.658
COc1ccc(C#Cc2ccc3c(c2)[C@]2(C(=O)N3)[C@H](C(=O)N3CCCCCCC3)[C@H]3C(=O)O[C@H](c4ccccc4)[C@H](c4ccccc4)N3[C@@H]2c2ccc(O)cc2)cc1 | 0.103
CCOC(=O)C1=C[C@@H](c2ccccc2)N(S(=O)(=O)c2ccc(C)cc2)[C@H]1c1ccccc1 | 1.94
COCCOC(=O)N1C(=O)[C@@]2(c3cc(C#CCCO)ccc31)[C@H](C(N)=O)[C@H]1C(=O)O[C@H](c3ccccc3)[C@H](c3ccccc3)N1[C@@H]2c1ccc(OCCO)cc1 | -1.17
C=C(/C(=C/C[C@@H](OC(C)=O)c1ccc(CO)o1)c1cc(C(=O)OC)ccc1OC)C(C)C | -3.52
CCCCCCCCCCC(O)C1C=CC2C(=O)N(C)C(=O)C2N1Nc1cc(OC)c(OC)c(OC)c1 (stereo not given) | -0.819
C=CCC(OC(C)=O)[C@@H]1[C@@H](N(Cc2ccc(-c3ccccc3)cc2)C(=O)Cc2ccc(F)cc2)c2cc(OCCCO)ccc2N1C(=O)Cc1ccc2ccccc2c1 (stereo not given in full) | -1.2
COCCOC(=O)N1C(=O)[C@@]2(c3cc(C#CCNC(N)=O)ccc31)[C@H](c1ccc(OCCO)cc1)N1[C@H](c3ccccc3)[C@H](c3ccccc3)OC(=O)[C@H]1[C@@H]2C(=O)NC[C@H](O)c1ccccc1 | 0.0945
C=C[C@@H](C)[C@H](O)c1ccc(OCCO)cc1 | -15.8 (active)
CC(=O)N1CC(C(O)C2C=CC3C(=O)NC(=O)C3N2Nc2ccc(Cl)cc2Cl)c2ccccc21 (stereo not given) | -1.4
Nc1cc(Br)ccc1C(=O)O | -1.1
C=C(CCCC)/C(=C/C[C@H](OC(C)=O)c1ccc(OCCO)cc1)c1cc(C(=O)OC)ccc1OC | -1.69
C=C(COC)/C(=C/C[C@H](OC(C)=O)c1cccc(OCCO)c1)c1cnc2ccccc2c1 | -1.06
C=CCNC(=O)[C@H]1[C@@H]2C(=O)O[C@@H](c3ccccc3)[C@@H](c3ccccc3)N2[C@@H](c2ccc(OCCO)cc2)[C@]12C(=O)N(C(=O)OCCOC)c1ccc(C#Cc3ccc(OC)cc3)cc12 | -1.51
